# This is part of a sample that, as a whole, favours compounds with a hit. Of some 83,000 tested, about 20% had one in any assay.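 Step 1: grow cells in 96-well plates. Step 2: add test compound at a single concentration. Step 3: incubate 48 h. Step 4: record percent growth.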 Activity calls are given as the source filed them. How the source made its calls: active means growth percent below 10; inactive means the rest.
# System: HT29 colon
# Assay: NCI-60 one-dose screen, 48 h (100 = growth as untreated, 0 = no growth, -100 = all killed)
# Details: 10 µM unless noted
row,SMILES,growth
1,CN1CC=C(c2cc(NC(=O)Nc3ccc(Oc4ccnc(NC(=O)C5CC5)c4)c(F)c3)cc(C(F)(F)F)c2)CC1,-13.6% (active)
2,COc1ccc(C(=O)c2cc(OC)c(C)c(OC)c2)cc1OC(=O)CCl,55.6% (inactive)
3,NC(=O)C(O)(c1ccccc1)c1ccccc1,92.3% (inactive)
4,CCOC(=O)C(=Cc1c(-c2ccccc2)[nH]c2ccccc12)C(=O)OCC,31% (inactive)
5,C=C(C)[C@@H]1CC[C@]2(C(=O)OCCCC[P+](c3ccccc3)(c3ccccc3)c3ccccc3)CC[C@]3(C)[C@H](CC[C@@H]4[C@@]5(C)CC[C@H](OC(=O)C(Cl)Cl)C(C)(C)[C@@H]5CC[C@]43C)[C@@H]12,3% (active)
6,CC(=O)Nc1ccc2c(c1)Cc1cc(F)ccc1-2,92.2% (inactive)
7,Cc1nccc2c3ccc(OCc4cn(-c5ccccc5)nn4)cc3n(CCCc3ccccc3)c12,38.5% (inactive)
8,N#Cc1c(NC(=O)c2cccs2)[n+]([O-])c2cc(C(F)(F)F)ccc2[n+]1[O-],107% (inactive)
9,O=C(Nc1ccccc1)NS(=O)(=O)c1c[nH]c(=S)[nH]c1=O,73.7% (inactive)
10,O=C(CSC(=S)N1CCCCC1)Nc1ccccc1,91.2% (inactive)
11,COc1ccccc1-c1ccc2nc(NC(=O)Nc3cc(C(F)(F)F)cc(C(F)(F)F)c3)sc2c1,4.76% (active)
12,Cc1cc(Cl)cc(CN(Cc2ccccc2)Cc2c(O)ccc3ccccc23)c1O,98.5% (inactive)
13,Cn1cc(-c2ccc3c(c2)ncn3-c2ccc(CC(=O)Nc3cc(C(C)(C)C)on3)cc2)cn1,27.1% (inactive)
14,COc1ccc2nc(-c3ccc(Cl)cc3)cc(C(=O)N3N=C(c4ccc(N)cc4)CC3c3ccccc3)c2c1 (configuration not stated),19.6% (inactive)
15,COc1cc(C(=O)Nc2cc(O)c(C/C=C(\C)CCC=C(C)C)c(O)c2)cc2c1O[C@]1(C)CC[C@@H](O)C(C)(C)[C@H]1C2,-25.5% (active)
16,C=C(C)[C@@H]1CC[C@]2(C(=O)NCCCO)CC[C@]3(C)[C@H](CC[C@@H]4[C@@]5(C)CCCNC(C)(C)[C@@H]5CC[C@]43C)[C@@H]12,7.18% (active)
17,Nc1ccc2c(c1)C(=O)C(=O)c1c-2nc2ccccn12,76.1% (inactive)
18,CC(C)NS(=O)(=O)c1cccc(-c2ccc3c(=O)n(CCCN)c4c(c3c2)C(=O)c2ccccc2-4)c1,89.6% (inactive)
19,CCSc1nc(Cl)c(C#N)c(-c2ccc(F)cc2)n1,92.6% (inactive)

row,SMILES,growth
1,COc1ccc(-c2[nH]c3ccc(OC)cc3c2C=C(C#N)C#N)cc1,15% (inactive)
2,OCCNc1nc(NCCO)nc(Nc2ccc(C3=NN(c4cc(Cl)cc(Cl)c4)C(c4ccccc4)C3)cc2)n1 (configuration not stated),9.1% (active)
3,COc1ccc2[nH]c(=O)c(/C=C/C(=O)c3ccccc3OC)cc2c1,7.17% (active)
4,CC(=O)Nc1nc2c(c(N)c1C#N)C(c1cccc(Cl)c1)C1=C(CCCC1=O)N2c1sc2c(c1C#N)CCCC2 (configuration not stated),29.4% (inactive)
5,C#C[C@@]1(O)[C@@H](CO)O[C@@H](n2cnc3c(-c4ccccc4)ncnc32)[C@@H]1O,101% (inactive)
6,COc1cc(-c2cn(-c3ccc(Cl)c(Cl)c3)c(=O)[nH]2)cc(OC)c1OC,102% (inactive)
7,Nc1ccc(C2=NN(C(=O)c3cc(-c4ccc(Cl)cc4)nc4ccccc34)C(c3ccccc3)C2)cc1 (configuration not stated),12.2% (inactive)
8,Cc1c(Cl)cccc1NC(=O)c1sc2nc3c(cc2c1N)COCC3,5.9% (active)
9,CC1CCN(CCCCCOc2ccc3oc4ccccc4c(=O)c3c2)CC1,10.8% (inactive)
10,O=S(=O)(Nc1nccs1)c1ccc(Nc2nc(-c3ccncc3)cs2)cc1,120% (inactive)
11,N#Cc1c(-c2ccc(F)cc2)nc(N/N=C/c2cccc(O)c2)nc1N1CCOCC1,79.8% (inactive)
12,COc1cc(-c2csc(NC(=O)Nc3cc(Cl)cc(Cl)c3)n2)cc(OC)c1OC,21.9% (inactive)
13,COc1ccc(C(=O)c2cc(F)c(F)c(OC)c2F)cc1OC(=O)CCl,94.8% (inactive)
14,Cc1c(Cl)cccc1NC(=O)c1sc2nc3c(cc2c1N)CCCCCC3,-10.3% (active)
15,C#C[C@@]1(O)[C@@H](CO)O[C@@H](n2cc(-c3ccco3)c3c(N)ncnc32)[C@@H]1O,28.8% (inactive)
16,COc1cc(/C=C/C(=O)c2ccc(NC(=O)CSc3nnc(-c4cc(OC)c(OC)c(OC)c4)n3-c3ccccc3)cc2)cc(OC)c1OC,1.25% (active)
17,COc1ccccc1C(=O)/C=C/c1cc2cccc(OC)c2[nH]c1=O,-39.1% (active)
18,CN1C(=O)c2cc(Cl)nc3c(NC(=O)c4cccc(Cl)c4)c(Cl)c(NC(=O)c4cccc(Cl)c4)c1c23,-57.7% (active)
